Laboratory results from paper PMC5540273 (PLoS ONE, 2017).

Experiments:
Settings in all cases: concentration: 1 μM, replicates: in singlicate; n = 1
PKAC-beta = tested on: T1, PKAC-beta
T1 construct: gene PRKACB

PKMYT1 = tested on: PKMYT1
PKN1 = tested on: PKN1
PKN2 = tested on: PKN2
PLK1 = tested on: PLK1
PLK2 = tested on: PLK2
PLK3 = tested on: PLK3
PLK4 = tested on: PLK4
PRKCD = tested on: PRKCD
PRKCE = tested on: PRKCE
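Note: KINOMEscan kinase panel screen.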

SMILES	%Inh (PKAC-beta) [%]	%Inh (PKMYT1) [%]	%Inh (PKN1) [%]	%Inh (PKN2) [%]	%Inh (PLK1) [%]	%Inh (PLK2) [%]	%Inh (PLK3) [%]	%Inh (PLK4) [%]	%Inh (PRKCD) [%]	%Inh (PRKCE) [%]
CNCc1ccc2nc(NC(=O)c3ccc(C(C)(C)C)cc3)cn2c1	5	11	8	7	2	7	22	8	0	12
CC(=O)c1c(C)c2cnc(Nc3ccn(C)n3)nc2n(C2CCCC2)c1=O	0	0	0	0	0	8	0	15	0	0
COc1ccc(Nc2nccc(N3CCC(NC(=O)C(C)c4ccc(Cl)cc4)C3)n2)cc1 (stereo not shown) [GSK1379735]	4	0	29	0	0	0	0	0	0	5
Cc1ccc(NC(=O)Nc2ccc(Cl)cc2)cc1-c1ccc(C(=O)Nc2ccncc2)cc1 [GSK1398472]	0	5	0	0	0	0	0	0	0	21
O=c1cc(N2CCOCC2)nc2n(Cc3cccc(Cl)c3Cl)c3ccccc3n12 [GSK2299009]	11	32	21	0	0	0	0	7	32	3
CSc1ccc(-c2nc3n(c2-c2ccncc2)CCC3)cc1 [SKF-105561]	18	5	0	12	1	29	6	2	9	23
COc1ccc(Nc2nccc(N3CCC(NC(=O)c4cc5ccccc5s4)C3)n2)cc1 (stereo not shown) [GSK1379738]	0	3	23	0	11	0	0	3	0	17
c1ccc(-c2ccnc3[nH]ccc23)cc1 [SB-693578]	8	6	0	0	0	0	0	5	0	7
Cc1ccc(NC(=O)Nc2ccccc2)cc1-c1ccc(C(=O)Nc2ccncc2)cc1 [GSK1398471]	0	28	0	2	2	0	0	1	0	0
O=C1NC(=O)C(c2ccc(Cl)cc2)=C1Nc1cccc(Cl)c1 [SB-317651]	94.7	0	15	0	4	0	30	0	12	3
Cc1ccc(NC(=O)c2ccc(Cl)cc2)cc1-c1ccc(C(=O)Nc2ccncc2)cc1 [GSK1398467]	0	2	2	0	0	0	0	0	3	15
CC(=O)c1c(C)c2cnc(Nc3ccc(N4CCNCC4)cn3)nc2n(C2CCCC2)c1=O	6	23	0	15	0	0	0	6	18	55
Cc1cccc2c(-c3ccncn3)c(-c3ccc(F)cc3)nn12 [GW515532]	15	5	23	0	0	0	0	0	5	0
Cc1cnc(N)c(/C=C/c2cncc(C(=O)NCCc3ccc(Cl)cc3Cl)c2)c1.Cl [GSK190937]	–	0	7	0	0	0	0	0	8	21
COc1ccc(CSc2nnc(-c3ccc4c(c3)CCO4)o2)cc1	0	19	0	0	0	0	0	0	14	0
COc1ccc(CSc2nnc(-c3ccc4ncsc4c3)o2)cc1C(F)(F)F	1	22	0	0	0	4	0	2	13	0
COc1cccc(C2=C(Nc3cc(Cl)c(O)c(Cl)c3)C(=O)NC2=O)c1 [SB-390767]	0	4	0	0	0	0	0	0	0	28
Cc1ccccc1-c1cc(-c2c[nH]nc2-c2ccccn2)ccn1 [GW680061]	0	0	0	0	0	0	0	0	0	10
COc1ccc(-c2coc3ccc(-c4nnc(C)o4)cc23)cc1	8	1	7	18	0	0	0	2	5	2
CS(=O)(=O)CCNCc1nc(-c2ccc3ncnc(Nc4ccc5c(cnn5Cc5ccccc5)c4)c3c2)cs1.Cl.Cl [GW569716]	3	6	0	15	0	0	0	13	0	11
COC(=O)c1cccc(NC(=O)NC2CCN(c3ccnc(Nc4ccc(OC)cc4)n3)C2)c1 (stereo not shown) [GSK1379746]	0	0	11	0	0	0	0	0	0	8

SMILES	%Inh (PKAC-beta) [%]	%Inh (PKMYT1) [%]	%Inh (PKN1) [%]	%Inh (PKN2) [%]	%Inh (PLK1) [%]	%Inh (PLK2) [%]	%Inh (PLK3) [%]	%Inh (PLK4) [%]	%Inh (PRKCD) [%]	%Inh (PRKCE) [%]
COc1ccc2cc(-c3nc(-c4ccccc4C(C)C)[nH]c3-c3ccncc3)ccc2c1 [SB-660566]	3	7	24	0	0	0	0	4	0	0
Cc1c(Cn2c(C)c(C)n3c(=O)cc(N4CCOCC4)nc23)cccc1C(F)(F)F [GSK2328680]	0	17	0	0	0	100	0	0	0	0
O=C(Nc1n[nH]c2cc(-c3ccsc3)ccc12)C1CC1 [SB-732932]	18	9	56	4	2	24	0	0	0	0
O=C(Nc1n[nH]c2nc(-c3cccs3)c(Br)cc12)C1CC1 [SB-735297]	2	0	0	0	9	19	7	8	7	19
COc1cccc(CNC(=O)NC2CCN(c3ccnc(Nc4ccc(F)cc4)n3)C2)c1 (stereo not shown) [GSK1379723]	0	2	4	0	0	0	0	0	0	9
Fc1ccc(-c2nc[nH]c2-c2ccncc2)cc1 [SB-217360]	0	9	0	0	9	21	36	4	8	0
CCCCc1nn2ncccc2c1-c1ccnc(NC2CC2)n1 [GW684374]	0	0	18	0	0	0	0	0	0	1
Cc1ccc(NC(=O)Nc2ccc(Cl)c(C(F)(F)F)c2)cc1-c1ccc(C(=O)Nc2ccncc2)cc1 [GSK1398470]	0	0	10	25	0	0	0	0	0	0
CS(=O)(=O)Cc1ccc(Nc2nccc(-c3c(-c4cccc(NC(=O)C5CCCCC5)c4)nn4ncccc34)n2)cc1 [GSK350559]	0	3	10	0	15	3	13	6	0	0
FC(F)(F)c1ccccc1-c1cc(-c2c[nH]nc2-c2ccccn2)ccn1 [GW679396]	17	5	0	12	1	0	0	1	6	11
Cc1nccc(-c2c(-c3ccc(F)cc3)ncn2CCCN2CCOCC2)n1.Cl [SB-282975]	0	0	19	1	44	21	5	3	31	11
O=C1NC(=O)C(c2ccc(Cl)cc2)=C1Nc1ccc(O)cc1 [SB-340867]	18	0	0	12	0	0	0	0	0	1
CC(=O)c1cccc(NC(=O)NC2CCN(c3ccnc(Nc4ccc(F)cc4)n3)C2)c1 (stereo not shown) [GSK1379710]	0	3	31	0	7	0	9	0	0	15
CS(=O)(=O)CCNCc1nc(-c2ccc3ncnc(Nc4ccc(OCc5ccccc5)c(Cl)c4)c3c2)cs1.Cl [GW582764]	2	0	0	0	0	0	0	0	0	6
Fc1ccc(-c2nc3n(c2-c2ccncc2)CCS3)cc1 [GI98581]	23	10	0	0	0	0	0	0	1	0
CC[C@@H]1CO[C@H](C(=O)Nc2ccccc2)CN1c1cc(-c2ccc3c(N)n[nH]c3c2)nc(NC)n1 [GSK2376236]	73	0	85	0	0	0	0	0	0	3
CNc1nc(-c2ccc3c(N)n[nH]c3c2)cc(N2C[C@@H](C(=O)Nc3ccccc3)CC[C@H]2C)n1 [GSK2298859]	66	0	0	0	0	0	0	0	16	0
COC(=O)c1cccc(NC(=O)NC2CCN(c3ccnc(Nc4ccc(F)cc4)n3)C2)c1 (stereo not shown) [GSK1379725]	0	0	0	0	0	0	0	0	0	4
CNc1nc(-c2ccc3c(N)n[nH]c3c2)cc(N2C[C@@H](C(=O)NC3CCCCC3)OC[C@H]2C)n1 [GSK2375584]	10	0	29	0	3	0	1	1	8	8
Fc1ccc(-c2nn3cccc(F)c3c2-c2ccncc2)cc1 [GW475620]	47	11	9	11	9	69	0	3	19	6
